Drawing on PubChem BioAssay AID374 (University of Pittsburgh Molecular Library Screening Center, 2006), this text covers inhibition for 24 compounds.

The structures appear in SMILES notation. Hit rate of the full screen: of about 65,000 compounds, about 100 (0.15%) were called active. Many of the other results were omitted from the sample, so actives are more common in it than they were. A number with no mark means an inactive call.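 The calls were made as follows: active = inhibition above about 50% (limit read from the data); inconclusive = inhibition over screen mean plus 3 SD, below that limit; inactive = the rest.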

Sequence of Dual specificity protein phosphatase 1 (Homo sapiens) (P28562 whole entry, looked up): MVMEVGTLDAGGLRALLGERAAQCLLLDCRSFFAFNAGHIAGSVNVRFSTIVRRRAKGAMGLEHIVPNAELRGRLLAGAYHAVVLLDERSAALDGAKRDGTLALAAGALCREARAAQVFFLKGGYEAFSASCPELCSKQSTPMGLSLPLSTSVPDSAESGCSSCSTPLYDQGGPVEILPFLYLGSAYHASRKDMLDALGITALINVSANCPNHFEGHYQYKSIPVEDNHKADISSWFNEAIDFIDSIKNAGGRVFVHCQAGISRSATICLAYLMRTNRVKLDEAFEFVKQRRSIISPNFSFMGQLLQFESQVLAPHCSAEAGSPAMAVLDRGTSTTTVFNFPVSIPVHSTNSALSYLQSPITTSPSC

This assay addresses Dual specificity protein phosphatase 1 (Homo sapiens) (UniProt P28562). The assay is described as follows: blockers of human DUSP1 activity – biochemical, in vitro, primary screen (AID 374).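 Also: 0% = DMSO max control wells and 100% = wells with enzyme stopped by NaOH.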 As to conditions: recombinant MKP-1, OMFP hydrolysis fluorescence; stronger effect = higher value;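 compounds tested at a single concentration somewhere between 10 and 100 µM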.
On to `O=C(CCS(=O)(=O)Cc1ccccc1F)NCCCN1CCCCC1`, for which the inhibition is 5.21%.

For `COc1ccc(OC)c(C(=O)c2coc3ccc(OC)cc23)c1`, the inhibition was 3.61%.

As for `O=S(=O)(NCCOc1cccc2cccnc12)c1ccc(F)cc1`, the inhibition was -4.61%.

In the case of `COC(=O)[C@H](CCSC)NC(=O)Nc1ccc(OC)cc1`, the inhibition is -29.3%.

Regarding `CCS(=O)(=O)N1CCN(C(=O)c2cccs2)CC1`, the inhibition was 0.17%.

On to `CCOC(=O)N1CCN(CC(=O)c2c(C)[nH]c3ccccc23)CC1`, for which the inhibition was 1.62%.

As for `O.O.O.O=S(=O)([O-])OC[C@H]1O[C@@H](O[C@]2(COS(=O)(=O)[O-])O[C@H](OS(=O)(=O)[O-])[C@@H](OS(=O)(=O)[O-])[C@@H]2OS(=O)(=O)[O-])[C@H](OS(=O)(=O)[O-])[C@@H](OS(=O)(=O)[O-])[C@@H]1OS(=O)(=O)[O-].[Al]`, the inhibition is 9.95%.

Regarding `CCOc1ccccc1C1CC(c2ccccc2)Nc2nc(N)nn21` (centres undefined), the inhibition is 5.12%.

For the compound `Nc1ncc(-c2cc3ccccc3oc2=O)s1`, the inhibition was -7.46%.

Turning to `O=C(O)c1ccc(COCC(F)(F)F)cc1`, the inhibition is 5.73%.

With `COc1cccc2cc(C(=O)N(C)C)c(=O)oc12`, the inhibition was -3.65%.

Regarding `O=C1c2cccnc2C(Nc2ccc(S(=O)(=O)N3CCCCCC3)cc2)N1Cc1ccccc1` (centres undefined), the inhibition is 51.4% (active).

For `CCn1c(SCC(=O)Nc2cc(C)c(Cl)cc2OC)nnc1-c1ccco1`, the inhibition is 13%.

As to `CCOc1cccc(NC(=O)C2CCCN(S(=O)(=O)c3ccc(OC)cc3)C2)c1` (centres undefined), the inhibition was -15.6%.

With `CCOC(=O)N1CCN(C(=O)CN(c2ccc(C)c(C)c2)S(=O)(=O)c2ccccc2)CC1`, the inhibition is 12.6%.

As for `Cn1c(C(=O)N2CCC(C(N)=O)CC2)cc2c(=O)n(C)c3ccccc3c21`, the inhibition was 8.99%.

Turning to `NC(=O)CSc1oc(-c2cccs2)nc1S(=O)(=O)c1ccccc1`, the inhibition is 6.79%.

Turning to `O=C(Nc1ccc(S(=O)(=O)N2CCCCC2)cc1)c1cnccn1`, the inhibition is -0.35%.

For `CCOc1ccc(C(=O)NC2CCN(S(=O)(=O)CC)CC2)cc1`, the inhibition is -10.3%.

As for `CC(C)Cn1c(CCC(=O)O)ccc1-c1cccs1`, the inhibition was -3.65%.

As for `CC(=O)N(CN1C(=O)C2CC=CCC2C1=O)c1cccc(Cl)c1` (centres undefined), the inhibition was 4.23%.

In the case of `CCc1ccc(NC(=O)CSc2nc3ccccc3c(=O)n2CCN2CCOCC2)cc1`, the inhibition was 52.5% (active).

Consider `O=C(Nc1ccccc1)N(Cc1cccnc1)Cc1ccco1`, for which the inhibition is 19.6%.

Consider `O=C(NCCN1CCOCC1)c1ccc2c(c1)ncn2C1CCCC1`, for which the inhibition was -1.23%.
